Screening data: PubChem, several laboratories
Rows were chosen to be rich in hits. Some 27% of all compounds tested hit in one or more screens of this group.
CYP2C19 inhib – blockers of cytochrome P450 2C19 activity – biochemical, luminescence, ADME assay, primary screen; P33261; CYP2C19 Supersomes, luciferin-H EGE luminescence, 30 min; inhibition, % at 5 µM; 96,000 compounds, 21% hits; AID 778, 2007;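 active = CYP2C19 inhibition above a set limit at 5 µM in the primary screen, cut at about 50% in these data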;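 also: plate controls were negative control wells for no effect and 2.5 mM tranylcypromine positive control for full effect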
Target sequence (P33261 whole entry, looked up): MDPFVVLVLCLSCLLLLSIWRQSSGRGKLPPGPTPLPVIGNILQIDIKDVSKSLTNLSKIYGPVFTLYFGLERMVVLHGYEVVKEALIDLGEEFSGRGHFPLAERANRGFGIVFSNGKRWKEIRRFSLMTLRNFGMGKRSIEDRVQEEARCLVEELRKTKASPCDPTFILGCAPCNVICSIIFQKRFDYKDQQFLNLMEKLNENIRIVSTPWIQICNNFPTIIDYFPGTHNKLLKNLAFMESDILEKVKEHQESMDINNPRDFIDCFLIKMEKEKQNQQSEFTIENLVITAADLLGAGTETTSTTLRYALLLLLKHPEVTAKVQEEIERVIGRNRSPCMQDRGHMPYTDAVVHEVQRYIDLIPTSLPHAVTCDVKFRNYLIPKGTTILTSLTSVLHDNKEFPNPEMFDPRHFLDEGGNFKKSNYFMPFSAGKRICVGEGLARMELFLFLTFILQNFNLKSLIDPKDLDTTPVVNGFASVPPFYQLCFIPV
CYP2C19 activ – human CYP2C19 activators, primary screen, biochemical, luminescence; Cytochrome P450 2C19 (Homo sapiens), P33261; recombinant CYP2C19, luciferin-H EGE luminescence; active compounds read high; 0 = fully inhibited enzyme, 1 = untreated enzyme; activation factor at 5 µM; 96,000 tested, under 10 active; AID 1025, 2008;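 active = activation factor of at least 2 at 5 µM in the primary screen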;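 also: 0 = wells with 2.5 mM tranylcypromine and 1 = vehicle-only wells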
CYP2C9 activ – human CYP2C9 activators, primary screen, biochemical, luminescence; Cytochrome P450 2C9 (Homo sapiens), P11712; recombinant CYP2C9, luciferin-H conversion; active compounds read high; factor 1 = untreated enzyme, 0 = blocked; AID 1024, 2008; 96,000 compounds, 1.4% hits; activation factor at 5 µM;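 active = activation factor of 2 or more for CYP2C9 at a 5 µM dose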;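 also: 0 = sulfaphenazole-blocked wells and 1 = vehicle-only wells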
CYP2C9 inhib – blockers of cytochrome P450 2C9 activity – biochemical, luminescence, ADME assay, primary screen; P11712; CYP2C9 Supersomes, luciferin-H conversion; inhibition, % at 5 µM; 96,000 compounds, 20% hits; AID 777, 2007;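 active = blocking of liver enzyme CYP2C9 beyond about 50% at 5 µM, limit read from the data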
PTK2B oligo ant – antagonists of Pyk2 self-association, primary screen, Q293 cells, FERM NanoBiT luminescence, HTS; Protein-tyrosine kinase 2-beta (Homo sapiens), Q14289; active compounds read low; z-score (the deposit names both 25 µM and 10 µM); 99,000 compounds, 0.83% hits;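 active = Z-score of -3 or lower, scaled per plate to the spread of control and sample wells; inactive = z-score above -3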;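 also: negative z-score means lost luminescence so less FERM oligomerization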
Cav32 inh – Cav3.2 calcium influx blockers – cell-based, Fluo-4 calcium fluorescence, FDSS, MLSMR library, primary screen; Voltage-dependent T-type calcium channel subunit alpha-1H (Homo sapiens), O95180; AID 449739, 2010; Cav3.2-expressing cells; active compounds read low; 100,000 compounds, 4% hits; B-score at 10 µM;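 active = single-dose well whose peak fluorescence ratio is a statistical outlier from its plate by either plate-standardised score or position-corrected B-score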
Active calls of the source: *.

Screening Cc1ccc2cc3cc(C(=O)N4CCN(C(=O)c5ccco5)CC4)sc3nc2c1 returned CYP2C19 inhib 64*, CYP2C19 activ 0.4, CYP2C9 activ 0.5, CYP2C9 inhib 47 and PTK2B oligo ant 0.35.
Cc1cccc2cc3c(N)c(C(=O)Nc4ccc(N5CCOCC5)cc4)sc3nc12 was read as CYP2C19 inhib 33, CYP2C19 activ 0.7, CYP2C9 activ 0.6, CYP2C9 inhib 36, PTK2B oligo ant -3.4* and Cav32 inh -2.9.
For CCn1c(CSc2nnc(C)n2-c2ccccc2)nc2cc(S(=O)(=O)N(C)C)ccc21 the results were CYP2C19 inhib -2, CYP2C19 activ 1, CYP2C9 activ 0.3, CYP2C9 inhib 66*, PTK2B oligo ant 1.5 and Cav32 inh -0.015.
For Cc1ccc(SCCC(=O)NCCSCc2ccccc2C)cc1 the results were CYP2C19 inhib 33, CYP2C19 activ 0.7, CYP2C9 activ 0.2, CYP2C9 inhib 81*, PTK2B oligo ant 1.3 and Cav32 inh -7.6*.
Screening CC1(C)CC(=O)C2=C(C1)N(c1ccc(F)cc1)C(N)=C(C#N)C2c1cccs1 (centres undefined) returned CYP2C19 inhib -2, CYP2C19 activ 1, CYP2C9 activ 0.9, CYP2C9 inhib 10, PTK2B oligo ant -0.25 and Cav32 inh 2.1.
`O=C(CCCCCn1c(=O)[nH]c2ccccc2c1=O)NCCCN1CCN(c2ccccc2F)CC1` gave CYP2C19 inhib 33, CYP2C19 activ 0.7, CYP2C9 activ 0.6, CYP2C9 inhib 44 and PTK2B oligo ant 0.72.
For C=CCN(Cc1cc(OC)ccc1OC)S(=O)(=O)N(C)C the results were CYP2C19 inhib 96*, CYP2C19 activ 0, CYP2C9 activ 0.4, CYP2C9 inhib 64*, PTK2B oligo ant 0.44 and Cav32 inh -0.017.
C=C(C)C1Cc2c(C)nn(-c3nc(C)cc(C)n3)c2C1 (centres undefined) was read as CYP2C19 inhib -13, CYP2C19 activ 1.1, CYP2C9 activ 1, CYP2C9 inhib 1, PTK2B oligo ant -0.04 and Cav32 inh -1.4.
For Cc1ccc(OC(C)C(=O)N2CCc3ccccc32)cc1 (centres undefined) the results were CYP2C19 inhib 2, CYP2C19 activ 1, CYP2C9 activ 1.1, CYP2C9 inhib -15, PTK2B oligo ant -1.2 and Cav32 inh -0.28.
`COc1ccc(Br)cc1CNC(=O)Nc1cccs1` gave CYP2C19 inhib 76*, CYP2C19 activ 0.2, CYP2C9 activ 0.3, CYP2C9 inhib 67*, PTK2B oligo ant 0.08 and Cav32 inh -2.4.
`CCOC(=O)c1c(NC=O)sc2c1CCC2` gave CYP2C19 inhib -7, CYP2C19 activ 1.1, CYP2C9 activ 1.4 and CYP2C9 inhib -38.
Screening COC(=O)c1ccccc1NC(=O)c1cc2ncc(Br)cn2n1 returned CYP2C19 inhib -9, CYP2C19 activ 1.1, CYP2C9 activ 1.5, CYP2C9 inhib -46 and PTK2B oligo ant 0.18.
`C/C(=N\Nc1nc2c(s1)CCCC2)c1ccccc1` gave CYP2C19 inhib 72*, CYP2C19 activ 0.3, CYP2C9 activ 0.2, CYP2C9 inhib 82*, PTK2B oligo ant 0.29 and Cav32 inh -0.2.
`CC(=O)N1c2c(cc(Br)cc2S(=O)(=O)NCC2COc3ccccc3O2)CC1C` (centres undefined) gave CYP2C19 inhib 65*, CYP2C19 activ 0.3, CYP2C9 activ 1.8, CYP2C9 inhib -81, PTK2B oligo ant -0.71 and Cav32 inh -0.13.
Screening Oc1cccc(-c2nc3ccc4ccccc4c3c3c2CCC3)c1 returned CYP2C19 inhib 20, CYP2C19 activ 0.8, CYP2C9 activ 0.6, CYP2C9 inhib 37, PTK2B oligo ant -0.95 and Cav32 inh -0.4.
`Cc1ccc(/C=c2\sc3nc(-c4ccccc4Br)nn3c2=O)o1` gave CYP2C19 inhib 7, CYP2C19 activ 0.9, CYP2C9 activ 1.2, CYP2C9 inhib -21 and PTK2B oligo ant 0.17.
